SMILES strings stand for the structures. Inconclusive results are not listed. Calls of active or inactive are those of the source. The calls were made as follows: active = hit-call score of the fitted dose curve at least 0.9, where 1 is the maximum; inconclusive = response in the unintended direction; inactive = score below 0.9.

Chain of Hepatocyte nuclear factor 4-alpha (Homo sapiens) (P41235 whole entry, looked up): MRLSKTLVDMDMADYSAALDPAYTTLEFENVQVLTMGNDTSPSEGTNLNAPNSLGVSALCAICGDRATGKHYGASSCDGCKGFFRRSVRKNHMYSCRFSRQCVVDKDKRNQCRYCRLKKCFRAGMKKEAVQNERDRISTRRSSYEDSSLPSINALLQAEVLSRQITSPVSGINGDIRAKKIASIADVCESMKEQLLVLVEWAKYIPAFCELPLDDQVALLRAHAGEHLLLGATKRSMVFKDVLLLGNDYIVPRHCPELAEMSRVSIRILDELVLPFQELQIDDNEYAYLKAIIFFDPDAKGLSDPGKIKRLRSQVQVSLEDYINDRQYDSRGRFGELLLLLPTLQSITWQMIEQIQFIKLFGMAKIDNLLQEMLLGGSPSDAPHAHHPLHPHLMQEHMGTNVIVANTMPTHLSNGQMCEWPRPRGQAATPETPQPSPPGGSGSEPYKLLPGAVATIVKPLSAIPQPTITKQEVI

The assay deals with Hepatocyte nuclear factor 4-alpha (Homo sapiens) (UniProt P41235). In words: ATG_HNF4a_TRANS: Attagene TRANS-FACTORIAL HepG2 Assay for human Hepatocyte Nuclear Factor 4 alpha (HNF4a) (AID 2282982). The settings on record: HepG2 HNF4a transactivation reporter, mRNA readout. As for the experimental part:
ATG_TRANS is a cell-based, multiplexed-readout assay that uses HepG2, a human liver cell line, with measurements taken at 24 hours after chemical dosing in a 24-well plate.ATG_HNF4a_TRANS is one of 30 assay component(s) measured or calculated from the ATG_TRANS assay. It is designed to make measurements of mRNA induction, a form of inducible reporter, as detected with fluorescence intensity signals by Reverse transcription polymerase chain reaction (RT-PCR) and Capillary electrophoresis technology.Data from the assay component ATG_HNF4a_TRANS was analyzed into 1 assay endpoint. This assay endpoint, ATG_HNF4a_TRANS, was analyzed in the positive analysis fitting direction relative to DMSO as the negative control and baseline of activity. Using a type of inducible reporter, measures of mRNA for gain-of-signal activity can be used to understand the reporter gene at the transcription factor-level as they relate to the gene HNF4A. Furthermore, this assay endpoint can be referred to as a primary readout, because this assay has produced multiple assay endpoints where this one serves a reporter gene function. To generalize the intended target to other relatable targets, this assay endpoint is annotated to the nuclear receptor intended target family, where the subfamily is orphan.
Human liver HepG2 cells are transiently transfected with multiple reporter transcription units (MRTUs) in 6-well plates using FuGene 6 reagent (Roche; 3 ml FuGene/1 mg DNA). The MRTU constructs are regulated by a cis-regulating element (promoter). […] A major difference between the CIS and TRANS system is that in CIS activities of endogenous TFs are measured, whereas the TRANS assay evaluates changes in activities of exogenous, chimeric NR-Gal4 proteins. […] At the end of 24 hour incubation, total RNA was isolated using TriZol reagent (Invitrogen). The isolated RNA is then reverse-transcribed using oligo(dT) primer and Mo-MLV reverse transcriptase (Invitrogen) with DNAse I (Ambion) treatment for 30 min. The one-tenth of the produced cDNA was amplified by PCR using Taq DNA polymerase (Invitrogen) and two reporter sequence-specific primers. The PCR products were fluorescently labeled by primer extension with 6-arboxyfluorescein (6-FAM) 5'-labeled reporter sequence-specific primer (2 min at 95 C, 20 s at 68 C and 10 min at 72 C) and these products were digested with 5U of HpaI (New England Biolabs) for 2h at 37 C. The fragments were purified using Qiaquick PCR columns (Qiagen), analyzed on an ABI 3130xL genetic analyzer (Applied Biosystems) with peak positions identified by using a set of X-rhodamine (ROX)-labeled MapMarker1000 molecular weight standards (BioVentures). The raw capillary electrophoresis data was processed using Attagraph software (Attagene).
Regarding `CC(=O)O[C@]1(C(C)=O)CC[C@H]2[C@@H]3C=C(Cl)C4=CC(=O)[C@@H]5C[C@@H]5[C@]4(C)[C@H]3CC[C@@]21C`, the molecule was classed as inactive.
`CC(=O)[C@@]1(O)CC[C@H]2[C@@H]3CCC4=CC(=O)CC[C@]4(C)[C@H]3CC[C@@]21C`: the result was inactive.
With `COc1ccc(C(=O)Nc2nc3ccccc3c(NCc3ccccc3)c2C#N)cc1` the entry was “inactive”; with `O=C1CCCCC1`, “inactive”; with `O=NO`, “inactive”.
Regarding `CN(C)C(=O)NC1(c2ccccc2)CCN(CCC[C@]2(c3ccc(Cl)c(Cl)c3)CCCN(C(=O)c3ccccc3)C2)CC1`, the call was inactive.
The result for `Oc1ccc(O)cc1` reads “inactive”; that for `CC(COCC(C)OC(=O)c1ccccc1)OC(=O)c1ccccc1` (stereo unspecified), “inactive”; that for `NC(=Nc1ccccc1)Nc1ccccc1`, “inactive”.
Take `CC(C)COC(=O)CCCCC(=O)OCC(C)C`: the molecule was classed as inactive.
With `CS(=O)(=O)c1ccc([C@@H](C[C@H]2CCC(=O)C2)C(=O)Nc2cnccn2)cc1Cl` the entry was “inactive”.
With `Nc1nc(=S)c2[nH]cnc2[nH]1` the entry was “inactive”; with `CC1(C)C(=O)NC(=O)N1CO`, “inactive”.
With `CCCCOC(=O)CCCCC(=O)OCCCC` the entry was “inactive”; with `Cc1occc(=O)c1O`, “inactive”.
On to `C=CCc1ccc(OC)c(OC)c1`, for which the call was inactive.
With `CC(C)OC(=O)C(C)(C)Oc1ccc(C(=O)c2ccc(Cl)cc2)cc1` the entry was “inactive”; with `O=[Si]=O`, “inactive”; with `O=C1NC(=O)C(c2ccccc2)(c2ccccc2)N1`, “inactive”.
The result for `NC=O` reads “inactive”; that for `CCCCCCCCCCCCCCCCO`, “inactive”.
The result for `CC(C)c1cccc(C(C)C)c1` reads “inactive”.
`CCN(CC)CCOc1ccc(C(=C(Cl)c2ccccc2)c2ccccc2)cc1`: the outcome was inactive.
Regarding `C/C=C/c1ccc(OC)cc1`, the molecule was called inactive.
Regarding `C=CCCCCCCCCCCCC`, the molecule was called inactive.
As for `CC(C)c1cccc(C(C)C)c1NC(=O)NS(=O)(=O)c1cc(C(C)(C)O)co1`, the outcome was inactive.
Consider `NC1CCCCC1`, for which the molecule was classed as inactive.
The result for `CCCC(=O)O` reads “inactive”; that for `S=c1[nH]c2ccccc2s1`, “inactive”.
As to `C/C=C/C=C/C(=O)O`, the molecule was called inactive.
With `CCCCC(CC)CO` (stereo unspecified) the entry was “inactive”; with `CCCCCCC(C=O)=Cc1ccccc1`, “inactive”; with `COc1ccc(OC(F)(F)F)cc1CN[C@H]1CCCN[C@H]1c1ccccc1`, “inactive”.
The result for `CC(=O)OCC(COC(C)=O)OC(C)=O` reads “inactive”.
The result for `COC(=O)CCCC(=O)OC` reads “inactive”; that for `O=C(O)CN(CC(=O)O)CC(=O)O`, “inactive”.

Source of the values: PubChem BioAssay (EPA / NIEHS).
